Assay [1] can be described thus: APR_HepG2_CellCycleArrest_24hr: Apredica 24-hour HepG2 Assay for Cell Cycle Arrest (AID 2282905).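 Further: cell cycle arrest scored as ratio of 2N to 4N nuclear DNA content.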 Conditions: imaging, actives raise or lower the signal. In outline:
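HepG2 cells were exposed to compounds at 0.39–200 uM (ten concentrations, duplicate) in 0.5% v/v DMSO for 24 hr. After formaldehyde fixation and Triton permeabilization, Hoechst 33342-stained nuclei were imaged at 20x; DNA content was quantified, with bidirectional fitting against DMSO.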

The nature of assay [2]: APR_HepG2_NuclearSize_24hr: Apredica 24-hour HepG2 Assay for Nuclear Size (AID 2282907). The settings on record: high-content imaging, actives raise or lower the signal. In outline: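 HepG2 human liver cells were exposed for 24 hr to compounds at 0.39–200 uM (ten concentrations, duplicate) in 0.5% v/v DMSO. They were then formaldehyde-fixed, Triton-permeabilized and Hoechst 33342-stained, and nuclear diameter was imaged at 20x. Bidirectional fits were made against DMSO.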

Assay [3] can be described thus: APR_HepG2_CellLoss_24hr: Apredica 24-hour HepG2 Assay for Cell Loss (AID 2282908).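 On AC50: fit in both directions so a hit may be cell loss or gain.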 Conditions: high-content imaging. In short, it runs like this: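 Compounds were tested at 0.39–200 uM in duplicate with 0.5% v/v DMSO final. Cells were then fixed in 3.7% formaldehyde, Hoechst 33342 nuclei were imaged at 20x by HCS, and cell number was fitted bidirectionally against DMSO.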

A short description of assay [4]: APR_HepG2_MicrotubuleCSK_24hr: Apredica 24-hour HepG2 Assay for Microtubule CSK Stabilty (AID 2282909). The settings on record: HepG2 microtubule cytoskeleton imaging, actives raise or lower the signal. In outline:
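HepG2 cells exposed 24 h to compounds at 0.39–200 uM (duplicate, 0.5% v/v DMSO final), then fixed, permeabilized and immunostained for alpha-tubulin with Hoechst 33342. Cytoskeleton imaged at 20x; bidirectional fit versus DMSO baseline.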

Assay [5] is described as follows: APR_HepG2_MitoticArrest_24hr: Apredica 24-hour HepG2 Assay for Mitotic Arrest (AID 2282910). Conditions: high-content imaging, actives raise or lower the signal. In short, it runs like this: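 Compounds are dosed onto HepG2 cells across ten concentrations up to 200 uM for 24 hr. Cells are then fixed in 3.7% formaldehyde, permeabilised, and labelled for phospho-histone H3 and nuclei; images are scored by cell cycle analysis and fitted bidirectionally relative to DMSO.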

A short description of assay [6]: APR_HepG2_MitoMembPot_24hr: Apredica 24-hour HepG2 Assay for Mitochondrial Membrane Potential (AID 2282911). Conditions: imaging, actives raise or lower the signal. In outline:
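Mitochondrial membrane potential imaged via MitoTracker Red CMXRos (250 nM, 30 min pre-fixation) in fixed HepG2 cells with Hoechst nuclear identification. Ten concentrations 0.39–200 uM, 24 h treatment, 0.5% DMSO; CCCP as positive control.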

Assay [7] can be described thus: APR_HepG2_MitoMass_24hr: Apredica 24-hour HepG2 Assay for Mitochondrial Mass (AID 2282912). The settings on record: high-content imaging, actives raise or lower the signal. In outline: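 Human HepG2 liver cells were exposed for 24 hr to compounds at 0.39–200 uM (duplicates, 0.5% v/v DMSO final). They were stained live with 250 nM MitoTracker Red CMXRos for 30 min, fixed in 3.7% formaldehyde, and imaged by HCS fluorescence; signals were fitted bidirectionally against DMSO.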

Assay [8] is described as follows: APR_HepG2_p53Act_24hr: Apredica 24-hour HepG2 Assay for p53 Activation (AID 2282913).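 Further: p53 protein immunofluorescence averaged per cell in HepG2 with Hoechst nuclei.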 The settings on record: high-content imaging, actives raise or lower the signal. In outline:
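Fluorescence imaging of formaldehyde-fixed HepG2 cells labelled for p53 and with Hoechst, 24 h after dosing (0.39–200 uM, duplicate wells, 0.5% v/v DMSO). Signal fitted in both directions relative to DMSO.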

Assay [9] is described as follows: APR_HepG2_CellCycleArrest_72hr: Apredica 72-hour HepG2 Assay for Cell Cycle Arrest (AID 2282914). The settings on record: high-content imaging, actives raise or lower the signal. In short, it runs like this: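 Read-out: nuclear DNA content from Hoechst 33342 high-content imaging (20x, six fields/well) after 3.7% formaldehyde fixation, fitted bidirectionally against DMSO. Treatment was 72 h in HepG2, ten concentrations 0.39–200 uM, duplicate, 0.5% DMSO.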

Assay [10] in a line: APR_HepG2_CellLoss_72hr: Apredica 72-hour HepG2 Assay for Cell Loss (AID 2282915). Conditions: high-content imaging. In outline: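 Cell number comes from Hoechst 33342-labelled nuclei, imaged at 20x after 3.7% formaldehyde fixation. Dosing was 0.39–200 uM, ten concentrations in duplicate, 0.5% DMSO final, for 72 h. Bidirectional fit relative to DMSO baseline.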
Assay [11] in a line: APR_HepG2_P-H2AX_72hr: Apredica 72-hour HepG2 Assay for H2AX Phosphorylation (AID 2282916).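 Further: phospho-histone H2A.x immunostain intensity per cell marking DNA damage.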 The settings on record: imaging, actives raise or lower the signal. In outline: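 HepG2 human liver cells were exposed for 72 hr to compounds at 0.39–200 uM (10 concentrations, duplicate per plate) in 0.5% v/v DMSO. Fixed, permeabilized cells were immunolabeled for phospho-histone H2A.x with Hoechst 33342 and imaged by HCS fluorescence; bidirectional fit versus DMSO.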

Assay [12] is described as follows: APR_HepG2_MitoMembPot_72hr: Apredica 72-hour HepG2 Assay for Mitochondrial Membrane Potential (AID 2282917). The settings on record: imaging, actives raise or lower the signal. In short, it runs like this:
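Membrane potential read by MitoTracker Red CMXRos (250 nM, 30 min, pre-fixation) fluorescence imaging of HepG2 after 72 hr exposure. Ten concentrations, 0.39–200 uM, duplicate wells, 0.5% DMSO; fitted in both directions against DMSO baseline.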

A short description of assay [13]: APR_HepG2_MitoticArrest_72hr: Apredica 72-hour HepG2 Assay for Mitotic Arrest (AID 2282918). The settings on record: high-content imaging, actives raise or lower the signal. In outline: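 High-content imaging of fixed human HepG2 cells after 72 h compound exposure (0.39–200 uM, duplicates, 0.5% DMSO); mitotic arrest scored from phospho-histone H3 and nuclear Hoechst staining relative to DMSO.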

The nature of assay [14]: APR_HepG2_MicrotubuleCSK_72hr: Apredica 72-hour HepG2 Assay for Microtubule CSK Stabilty (AID 2282919). The settings on record: HepG2 microtubule cytoskeleton, high-content imaging, actives raise or lower the signal. In short, it runs like this:
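Read-out is tubulin fluorescence intensity from high-content imaging of HepG2 cells, with nuclei identified by Hoechst 33342. Treatment lasts 72 h at 0.39–200 uM, and curves are fitted bidirectionally against the DMSO negative control.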

Assay [15] is described as follows: APR_HepG2_P-H2AX_24hr: Apredica 24-hour HepG2 Assay for H2AX Phosphorylation (AID 2282920). The settings on record: high-content imaging, actives raise or lower the signal. In short, it runs like this:
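High-content imaging of phospho-histone H2A.x immunofluorescence, nuclei counterstained with Hoechst 33342, in fixed HepG2 cells. Compounds ran 0.39–200 uM in duplicate for 24 h, final DMSO 0.5%. Signal change fitted both directions against DMSO.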

Assay [16] in a line: APR_HepG2_StressKinase_72hr: Apredica 72-hour HepG2 Assay for Stress Kinase (AID 2282921). Conditions: HepG2 stress kinase (phospho-c-Jun) imaging, actives raise or lower the signal. In short, it runs like this:
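Cells were exposed for 72 h to ten concentrations (0.39–200 uM, duplicate) at 0.5% v/v DMSO final, then fixed with 3.7% formaldehyde, permeabilized and immunostained for phospho-c-Jun (Cy3 secondary) with Hoechst nuclear counterstain.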

Assay [17] can be described thus: APR_HepG2_StressKinase_24hr: Apredica 24-hour HepG2 Assay for Stress Kinase (AID 2282922). Conditions: HepG2 stress kinase (phospho-c-Jun) imaging, actives raise or lower the signal. In outline:
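HepG2, 24 hr dosing, 0.39–200 uM in duplicate, 0.5% DMSO; formaldehyde fix (3.7%), 0.5% Triton X-100; anti-phospho-c-Jun + Cy3 secondary, Hoechst counterstain; ArrayScan imaging; bidirectional curve fit vs DMSO baseline.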

Assay [18] can be described thus: APR_HepG2_p53Act_72hr: Apredica 72-hour HepG2 Assay for p53 Activation (AID 2282923).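 Further: average cellular p53 protein immunofluorescence intensity in HepG2 cells.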 The settings on record: high-content imaging, actives raise or lower the signal. In short, it runs like this:
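Cells were dosed for 72 hr with compounds at 0.39–200 uM in duplicate (final DMSO 0.5% v/v), then fixed in 3.7% formaldehyde, permeabilized with Triton X-100 and immunostained for p53 (Cy5) with Hoechst 33342 nuclear counterstain.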

Assay [19] is described as follows: APR_HepG2_MitoMass_72hr: Apredica 72-hour HepG2 Assay for Mitochondrial Mass (AID 2282924).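 Further: MitoTracker Red CMXRos stain intensity per cell imaged as mitochondrial mass.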 Conditions: high-content imaging, actives raise or lower the signal. In short, it runs like this:
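HepG2, 72 hr cmpd, 10 conc 0.39–200 uM in dup, DMSO 0.5% v/v. MitoTracker Red CMXRos 250 nM 30 min pre-fix; formaldehyde 3.7% fix 30 min RT. HCS imaging, gain/loss fit vs DMSO.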

Assay [20] is described as follows: APR_HepG2_NuclearSize_72hr: Apredica 72-hour HepG2 Assay for Nuclear Size (AID 2282925). The settings on record: high-content imaging, actives raise or lower the signal. In short, it runs like this:
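HepG2; cpd 0.39–200 uM, 10 conc, duplicate; 72 h; DMSO 0.5% v/v; fix 3.7% formaldehyde 30 min RT; Triton permeabilization; Hoechst 2 ug/mL; HCS imaging 20x; nuclear diameter; gain/loss fit vs DMSO.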

Activity calls are given as the source filed them. How the source made its calls: active means hit-call score of the fitted dose curve at least 0.9, where 1 is the maximum; inactive means score below 0.9.

In the case of `Nc1ccc(Cc2ccc(N)cc2)cc1`, the call in assay [1], in assay [2], in assay [3], in assay [4], in assay [5] and in assay [6] was inactive. The call in assay [7], in assay [8], in [9], in [10], in assay [11] and in [12] was inactive. The outcome in assay [13], in assay [14], in assay [15], in assay [16], in assay [17] and in assay [18] was inactive. Also, the call in assay [19] and in assay [20] was inactive.

For the compound `CNC(=O)Oc1cccc2c1OC(C)(C)C2`, the call in assay [1], in assay [2], in [3], in assay [4], in [5] and in assay [6] was inactive. The compound was called inactive in [7], in [8], in assay [9], in [10], in assay [11] and in [12]. Also, the outcome in [13], in [14], in assay [15], in assay [16], in assay [17] and in assay [18] was inactive. Moreover, the result in [19] and in assay [20] was inactive.

Turning to `O=C(Oc1ccc(Br)cc1)N1CCN2CCC1CC2`, the outcome in assay [1], in assay [2], in assay [3], in assay [4], in assay [5] and in assay [6] was inactive. For the same compound, the compound was called inactive in assay [7], in [8], in [12], in assay [14], in [15] and in assay [16]. The compound was classed as inactive in [17], in assay [19] and in assay [20]. For the same compound, the AC50 in [9] was 96.3 µM (active); in assay [10], 80.8 µM (active); in [11] it was 101 µM (active); in [13] it was 106 µM (active); in assay [18] it was 103 µM (active).

For the compound `[As]#[In]`, the compound was classed as inactive in assay [1], in assay [2], in assay [3], in assay [4], in assay [5] and in assay [6]. The call in [7], in assay [8], in assay [9], in assay [10], in assay [11] and in [12] was inactive. Besides, the compound was classed as inactive in assay [13], in assay [14], in assay [15], in assay [16], in assay [17] and in [18]. The call in [19] and in [20] was inactive.

Take `Oc1ccccc1Cl`: the call in assay [1], in [2], in [3], in assay [4], in assay [5] and in assay [6] was inactive. In addition, the compound was classed as inactive in assay [7], in assay [8], in [9], in assay [10], in [11] and in assay [12]. In addition, the compound was called inactive in [13], in assay [14], in [15], in [16], in assay [17] and in assay [18]. For the same compound, the compound was classed as inactive in assay [19] and in assay [20].

On to `Clc1ccc(C(c2ccc(Cl)cc2)C(Cl)Cl)cc1`, for which the AC50 in [1] is 100 µM (active); in [3], 93.7 µM (active); in assay [4] it was 156 µM (active); in assay [5] it was 89.6 µM (active); in assay [6] it was 63.9 µM (active); in assay [7], 89.1 µM (active). Moreover, the AC50 is 107 µM (active) in assay [8]; 90.9 µM (active) in assay [9]; 93.8 µM (active) in assay [10]; 104 µM (active) in [11]; 68.3 µM (active) in assay [13]; 156 µM (active) in [14]. Further, the figures for the half-maximal activity concentration (AC50) in [15], in assay [16] and in [18] were 108 µM (active), 114 µM (active) and 87.1 µM (active), respectively. Also, the outcome in assay [2], in [12], in assay [17], in [19] and in assay [20] was inactive.
